# Source: PubChem (National Center for Advancing Translational Sciences (NCATS))
# The list is not random: actives were taken first. Their share in the collection is about 7.4%.
# SMN2 splice enh = enhancers of SMN2 splice variant expression | HEK293 SMN2-luciferase splicing reporter, luminescence, 30-36 h | Potency, µM (top dose mostly 46.1 µM), actives largely listed as activators | 210,000 compounds, 2.8% hits | AID 1458; note: nearly all actives have a fitted effect of over 55% in size
#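 qHTS luciferase splicing reporter: luminescence rises when SMN2 exon 7 is included in transfected HEK293 cells. Compound exposure lasted 30-36 h at 37C, with 4.5 mM final sodium butyrate as control, followed by a ONE-Glo read.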
# Rab9 promoter act = Rab9 promoter activation | Huh7 Rab9 promoter-luciferase reporter, luminescence, 24 h | AID 485297 | 320,000 compounds, 2.8% hits | Potency, µM (series often up to 9.22 µM), usual class: activators; note: nearly all actives have a fitted effect of over 60% in size
#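 Cell-based reporter: Huh7 stable for Rab9 promoter-driven luciferase, plated in reduced-serum medium with 10% FBS at 1500 cells/well, compound-treated 24 h at 37 °C, luminescence read after 10 min reagent.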
# FLuc modulator = counter-screen for miR-21 project: firefly luciferase inhibitors or activators. P08659. purified FLuc, Km substrates, luminescence inhibition. Potency, µM (top dose mostly 57.5 µM), hits mostly inhibitors. 360,000 compounds, 6.9% hits; note: nearly all actives have a fitted effect of over 55% in size
# Target sequence (P08659 whole entry, looked up): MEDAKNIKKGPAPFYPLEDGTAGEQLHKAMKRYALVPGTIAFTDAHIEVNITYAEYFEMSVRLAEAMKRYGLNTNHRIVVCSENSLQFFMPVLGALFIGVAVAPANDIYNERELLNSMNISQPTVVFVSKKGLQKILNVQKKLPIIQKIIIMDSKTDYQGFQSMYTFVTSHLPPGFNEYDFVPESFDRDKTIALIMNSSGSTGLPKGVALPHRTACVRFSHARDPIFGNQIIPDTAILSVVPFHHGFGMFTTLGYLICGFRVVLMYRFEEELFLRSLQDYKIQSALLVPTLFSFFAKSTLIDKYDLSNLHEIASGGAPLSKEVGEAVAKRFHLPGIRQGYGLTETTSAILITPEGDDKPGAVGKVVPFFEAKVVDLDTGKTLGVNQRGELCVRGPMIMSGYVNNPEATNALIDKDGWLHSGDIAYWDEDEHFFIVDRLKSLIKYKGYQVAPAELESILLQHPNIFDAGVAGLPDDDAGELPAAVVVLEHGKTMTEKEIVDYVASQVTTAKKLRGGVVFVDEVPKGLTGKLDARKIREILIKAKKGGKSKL
#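 Biochemical qHTS of compounds, final roughly 60 µM downward over six points, against 10 nM purified firefly luciferase using Km concentrations of substrates (10 uM D-luciferin, 10 uM ATP) in Tris acetate pH 7.5 buffer; luminescence output.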
# NPC1 promoter act = activates the NPC1 promoter. Huh7 NPC1 promoter luciferase reporter, 24 h. Potency, µM (doses to about 9.22 µM), hits mostly activators. 320,000 compounds, 2.4% hits. AID 485313; note: nearly all actives have a fitted effect of over 60% in size
#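 Cells: Huh7 expressing luciferase under the NPC1 promoter, 1500/well. Seeded 2 h, compound added, incubated 24 h at 37 °C. Luciferase reagent, 10 min ambient, then luminescence.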
# ELG1 genotox = genotoxicity induction in ELG1-luciferase HEK293T cells; Potency, µM (titrated, usually from 46 µM), hits mostly activators; HEK293T ELG1-luciferase reporter, luminescence, 16 h; 330,000 compounds, 1.3% hits; AID 504466; note: nearly all actives have a fitted effect of over 60% in size
#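 ELG1-luciferase HEK293T cells, 2,000/well; compound pinned in; 16 hr, 37 °C, 5% CO2; ONE-Glo, 30 min RT; luminescence on CCD imager.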
# KinaseGlo FLuc = counter-screen: inhibitors of Kinase-Glo firefly luciferase | Q27757 | Kinase-Glo luciferase, ATP luminescence, 8 min | Potency, µM (highest dose often 38.3 µM), hits mostly inhibitors | 200,000 compounds, 0.28% hits | AID 1379; note: nearly all actives have a fitted effect of over 60% in size
#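 Luminescence was the read-out, taken after 8-minute incubation at ambient temperature. Luciferase turned over luciferin with 10 uM ATP in imidazole pH 7.2 buffer containing KCl, MgCl2, Tween 20 and BSA.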
# A number is an active result; – = inactive; ? = inconclusive; · = not tested or not shown; [ ] = remark or other dose. Calls come from the whole dose curve; as a rule, active = well fitted curve in the direction sought with a large enough effect; inconclusive = small, poorly fitted or top-dose-only effect, or another doubt; inactive = no such curve, though single readings can be large; an effect the other way counts as inactive or inconclusive.
SMILES,SMN2 splice enh,Rab9 promoter act,FLuc modulator,NPC1 promoter act,ELG1 genotox,KinaseGlo FLuc
CCOc1ccccc1CNC(=O)CN1C(=O)CCc2cc(S(=O)(=O)N3CCCCC3)ccc21,·,·,–,·,·,·
CCc1cc(C(=O)Nc2ccccc2)cs1,–,2.2µM,–[2.3 µM],–,?,–
C1CCC(C(C[C@@H]2CCCCN2)C2CCCCC2)CC1,–,·,·,·,·,–
O=C(Cc1cccs1)Nc1cccc(-c2nc3cc4ccccc4cc3[nH]2)c1,6.3µM,1.8µM,0.85µM,1.6µM,?,?
Cc1cc(C=C(C#N)C#N)c(C)n1-c1ccccc1,–,?,4.8µM,?,–,–
CCNC(=O)Nc1nc2ccccc2s1,14µM,?,24µM,4µM,?,–
O=C(Nc1ccc2c(c1)OCCO2)c1cnc2n(c1=O)CCS2,20µM,2µM,9.5µM,2.5µM,9.2µM,–
CCOc1ccccc1CNC(=O)CN1C(=O)CCn2nc(-c3cn(C)c4ccccc34)cc21,·,·,–,·,·,·
O=C(CCc1nc2ccccc2s1)Nc1ccccc1,–,–,?,–,–,–
O=C(NCc1cccs1)c1ccc(CSc2nc3cccnc3n2Cc2ccccc2F)cc1,·,·,–,·,·,·
CCOc1ccc(S(=O)(=O)c2cn(Cc3ccc(C)cc3)c3ccc(OC)cc3c2=O)cc1,–,·,–,·,·,·
O=C(Nc1ccc(F)cc1)[C@H](CSCc1ccccc1)N1Cc2ccccc2C1=O,–,·,–,·,·,·
CCOc1ccccc1NC(=O)c1cc(-c2cc(OC)c(OC)c(OC)c2)nc2ccccc12,·,–,–,–,–,·
CC1CCN(S(=O)(=O)c2cccc(C(=O)NCc3cccs3)c2)CC1,–,–,–,–,–,–
CCCc1ccc(OCc2ccc(C(=O)N/N=C/c3cccnc3)o2)cc1,·,0.45µM,?,0.4µM,0.82µM,·
COc1ccc2oc(=O)c(-c3nc4ccccc4o3)cc2c1,?,?,5.4µM,?,?,–
O=c1cc(-c2cc3ccccc3oc2=O)c2ccc(O)cc2o1,–,·,·,·,·,–
O=C(CCN1C(=O)C2C3CCC(C3)C2C1=O)OCC(=O)c1ccccc1 (configuration not stated),·,–,13µM,–,–,·
CC(C)(C)C(=O)/C=C(N)/C=C/c1ccccc1,–,–,12µM,?,?,–
CC(=O)c1c(C)[nH]c(C(=O)Nc2cccc3ccccc23)c1C,·,–,–,–,–,·
NC(=S)N/N=C/c1ccccc1,–,–,–,–,–,–
COc1ccc(-c2nnc(NC(=O)c3ccco3)s2)cc1,·,0.79µM,1.5µM,3.5µM,?,·
COc1ccccc1C(=O)NCCn1cc(SCc2ccc(C)cc2)c2ccccc21,–,·,–,·,·,·
CCc1cccc(NC(=O)c2ccc3c(=O)n4c(nc3c2)CCCCC4)c1,·,–,13µM,?,–,·
COc1cccc(NC(=O)N2CCN(c3cccc(C)c3C)CC2)c1,–,–,15µM,–,?,–
SMILES,SMN2 splice enh,Rab9 promoter act,FLuc modulator,NPC1 promoter act,ELG1 genotox,KinaseGlo FLuc
CCn1c(SCC(=O)Nc2ccc(C(C)=O)cc2)nc2c([nH]c3ccccc32)c1=O,·,–,–,–,16.4µM,·
Cc1ccc(S(=O)(=O)Nc2ncnc3sc(C)c(C)c23)cc1,·,–,–,–,–,·
O=C(Nc1cc(C(F)(F)F)ccc1Cl)c1noc2c1CCCCC2,–,·,?,·,·,·
Cc1ccc(NC(=O)N/C=C/c2ccccc2)cc1,14µM,1.4µM,2.1µM,0.89µM,?,–
Cc1cc(C(=O)COc2ccccc2C(N)=O)c(C)n1C,–,–,?,–,–,–
NC(N)=Nc1ccc(N=C(N)N)cc1,·,–,–,–,–,·
O=C(CSc1ccc(-c2ccc(-n3cccn3)cc2)nn1)Nc1ccccc1F,·,–,0.6µM,–,?,·
CN1CCc2c(sc3c2C(=O)NC(c2ccccn2)N3)C1 (configuration not stated),–,–,–,–,–,–
CCCCOC(=O)c1[nH]c2c(c1C)C(=O)CC(c1cc(OC)c(OC)c(OC)c1)C2 (configuration not stated),–,–,–,–,–,–
CCOc1ccc(CC(=O)NC2CC(=O)N(c3cccc(F)c3)C2)cc1 (configuration not stated),·,·,–,·,·,·
COc1ccc(N=[N+]([O-])c2ccc(OC)cc2)cc1,7.1µM,·,·,·,·,·
Oc1c(/C=N/c2ccccn2)sc2ccccc12,·,?,0.54µM,–,?,·
O=c1c(C=NCCCO)c(-c2ccccc2)[nH]n1-c1nc2ccccc2s1,·,–,15.1µM,–,–,–
O=S(=O)(c1ccc(Br)cc1)c1nnn2c1nc(Nc1cccc(C(F)(F)F)c1)c1sccc12,·,·,–,·,·,·
CC1(C)Cc2nc3sc(C(=O)NCCO)c(N)c3cc2CO1,?,–,27µM,–,–,–
CCOC(=O)c1cc(-c2ccc(C)o2)n[nH]1,–,–,?,–,–,–
COc1ccc(/C=C/C(=O)NC(=S)N2CCN(c3ccccn3)CC2)cc1OC,·,–,24µM,–,–,–
CCCCc1nn2c(=O)cc(COC(=O)c3ccc(NC(=O)C4CCCCC4)cc3)nc2s1,·,·,–,·,·,·
c1ccc(-c2nc3ccccc3s2)nc1,16µM,1.4µM,3.8µM,1.4µM,?,?
C=CCn1c(NCc2c[nH]c3ccccc23)nc2ccccc21,–,–,23.9µM,–,–,–
Cc1c(C(=O)O/N=C(\N)c2ccccn2)cccc1[N+](=O)[O-],·,0.794µM,0.301µM,3.16µM,2.06µM,·
O=C(Nc1cccc(Cl)c1)c1ccc2c(=O)n3c(nc2c1)CCCCC3,?,0.89µM,3.4µM,1.6µM,?,–
CC(=O)c1c(C)[nH]c(C(=O)NCCc2cccc(C)c2)c1C,–,?,17µM,?,–,–
COc1ccc(Cn2ccc3nc(C)c(C(=O)N4CCN(c5cccc(OC)c5)CC4)cc3c2=O)cc1,·,·,–,·,·,·
O=C(Nc1ccccc1)c1cc2ccccc2o1,12.6µM,1.58µM,1.2µM,2.82µM,?,12.6µM
SMILES,SMN2 splice enh,Rab9 promoter act,FLuc modulator,NPC1 promoter act,ELG1 genotox,KinaseGlo FLuc
O=C(Nc1ccc2nccnc2c1)Nc1ccccc1Cl,·,?,?,?,–,·
COc1ccc(NS(=O)(=O)c2cnc(N)nc2)cc1Cl,·,·,–,·,·,·
Cc1cc(C)n(CC(=O)N/N=C/c2ccc([N+](=O)[O-])s2)n1,–,–,–,–,–,–
CCn1nc(NC(=O)c2ccncc2)c2cc3ccc(C)cc3nc21,–,–,15µM,–,–,–
[O-]/[N+](=C\c1cccc(Br)c1)c1ccccc1,–,–,24µM,–,–,?
O=[N+]([O-])CC(=Nc1ccc(F)cc1)N/N=C\c1oc(O)c2ccccc12,·,–,15µM,?,–,·
O=C(O)CCCN1CCCCC1,?,·,·,·,·,–[7.66 µM]
